HCV inh: qHTS Assay for Inhibitors of Hepatitis C Virus (HCV) | Huh7.5.1 HCVcc-Cre infection, luciferase reporter, 44 h | Potency, µM (titrated, usually from 41.8 µM), hits mostly inhibitors | 3.4% of 340,000 active
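1,000 cells/well; 4 h culture; + compound; + HCVcc-Cre (~0.5 moi); 44 h; luciferase substrate, RT 15 min; read 15 sec.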
HCMV inh: qHTS Assay for inhibitors of the human cytomegalovirus (HCMV); HFF cells, HCMV-luciferase reporter, 72 h; stronger effect = lower value; activity change, negative = inhibition, % at 57.5 µM; 4.5% of 410,000 active; in the data active = activity change below about -60%; inconclusive = no clear call, values can overlap the other calls; inactive = above about -39%
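Inhibition of viral replication was scored as loss of reporter luminescence in HFFs infected with HCMV-luciferase (MOI 1 PFU/cell) for 72 h; compounds tested at 2 doses, normalized to buffer and Salinomycin controls.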
Pf growth 48h: Primary qHTS for delayed death inhibitors of the malarial parasite plastid, 48 hour incubation | P. falciparum luciferase growth in erythrocytes, 48 h | Potency, µM (top dose mostly 28.7 µM), most hits filed as inhibitors | 5.9% of 310,000 active | AID 504832, 2011
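Erythrocytes infected with P. falciparum carrying an integrated firefly luciferase reporter (2% hematocrit, 0.1% parasitemia final) were exposed to compounds in RPMI 1640 with 0.5% Albumax at 37 C, 5% CO2. Growth inhibition was scored as reduced luminescence.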
Marburg entry inh: qHTS for inhibitors of binding or entry into cells for Marburg Virus; Marburg virus pseudotyped entry inhibition, cell reporter; 1.8% of 300,000 active; Potency, µM (doses to about 37.8 µM), hits mostly inhibitors; calls by dose curve; tested in HEK293 cells
Pf growth 96h: Primary qHTS for delayed death inhibitors of the malarial parasite plastid, 96 hour incubation | P. falciparum luciferase reporter growth, 96 h | Potency, µM (top dose mostly 28.7 µM), most hits filed as inhibitors | 6.9% of 320,000 active | AID 504834, 2011
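Two parasite generations (96 h, 37 C, 5% CO2) of compound exposure in infected erythrocytes (0.05% parasitemia, 2% hematocrit). Luciferase-reporter P. falciparum; decreased luminescence indicates inhibited growth, aimed at apicoplast-acting delayed death.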
LASV entry inh: qHTS for Inhibitors of binding or entry into cells for Lassa Virus; 1.2% of 300,000 active; Potency, µM (titrated, usually from 37.9 µM), actives largely listed as inhibitors; Lassa virus pseudotype entry inhibition, cell reporter; calls by dose curve; tested in HEK293 cells; note: nearly all actives have a fitted effect of over 50% in size
Of the large screens only hits and unclear results are named; the others gave an inactive call; ! = not confirmed by another sample. Sampled rows, rich in hits. Any-hit rate of the full collection: about 14%. Unless noted, calls come from the whole dose curve; as a rule, active = well fitted inhibition curve with a large enough effect; inconclusive = small, poorly fitted or top-dose-only effect, or another doubt; inactive = no such curve, though single readings can be large or run the other way.

CC(=O)c1ccc(N2CCN(CC(=O)N(C3CC3)C3CCS(=O)(=O)C3)CC2)c(F)c1 (configuration not stated)	HCMV inh inconclusive
COc1ccccc1C1c2[nH]c3ccccc3c2CCN1Cc1cnc(C)s1 (configuration not stated)	HCMV inh inconclusive, Pf growth 48h inconclusive, Pf growth 96h inconclusive, LASV entry inh inconclusive
CN(C(=O)CSc1nc(-c2ccccc2)no1)c1ccc(F)cc1	none (no result: HCV inh, Pf growth 48h, Marburg entry inh, Pf growth 96h)
CCOC(=O)c1c(NC(=O)c2cc(CC)on2)sc(C)c1C	Marburg entry inh inconclusive (no result: HCV inh, Pf growth 48h, Pf growth 96h)
CCCCCCCCCCOC(=O)Cn1c(COc2ccc(OC)cc2)[n+](C)c2ccccc21	HCV inh inconclusive, Pf growth 48h 4.1µM, Marburg entry inh 3.2µM, Pf growth 96h 4.7µM!, LASV entry inh inconclusive (no result: HCMV inh)
O=C(CN1CCCc2ccccc21)Nc1cc(S(=O)(=O)N2CCCC2)ccc1Cl	HCV inh inconclusive, Pf growth 48h 13.1µM, Pf growth 96h 8.28µM (no result: Marburg entry inh, LASV entry inh)
COC(/C(=N/O)c1ccc(Cl)cc1)c1ccccc1 (configuration not stated)	HCMV inh -94, Pf growth 48h 2.1µM, Marburg entry inh inconclusive, Pf growth 96h 2.3µM, LASV entry inh inconclusive
COc1ccccc1NS(=O)(=O)c1ccc2oc(SCc3ccc(F)cc3)nc2c1	HCV inh 35.5µM, Marburg entry inh inconclusive, Pf growth 96h inconclusive, LASV entry inh inconclusive
CCOC(=O)c1cccn1C1C(=O)N(Cc2ccc(OC)cc2)c2ccc(OC)cc21 (configuration not stated)	none (no result: HCV inh, Pf growth 48h, Marburg entry inh, Pf growth 96h, LASV entry inh)
CSc1nc(C)c2cc(C)oc2n1	Pf growth 96h 0.37µM
COc1ccc([N+](=O)[O-])c(S(=O)(=O)c2ccc(Cl)cc2)n1	HCV inh inconclusive, HCMV inh -100.5, Marburg entry inh 4.47µM, LASV entry inh inconclusive
COc1ccccc1Nc1ncc(C(=O)N2CCN(Cc3ccc(OC)c(OC)c3OC)CC2)c2ccccc12	HCV inh 13µM, Pf growth 48h inconclusive, Marburg entry inh inconclusive, Pf growth 96h inconclusive, LASV entry inh 13µM
CCOc1ccc(N2C(=O)c3cccnc3C2Nc2ccc(C)c(C)c2)cc1 (configuration not stated)	Pf growth 96h 4.7µM (no result: Pf growth 48h)
O=C(O)Cn1nnc(-c2ccccc2)c1COc1ccccc1	none (no result: HCV inh, Pf growth 48h, Marburg entry inh, Pf growth 96h, LASV entry inh)
CCOCCCNC(=O)C1CCC(CNS(=O)(=O)c2cccc3nsnc23)CC1 (configuration not stated)	Pf growth 96h 3.7µM
Cc1nc2c(C)cccn2c1/C(O)=C1\C(=O)C(=O)N(CCN(C)C)C1c1cccs1 (configuration not stated)	none (no result: Pf growth 48h, Pf growth 96h)
Nc1nc(CSC(=S)N2CCN(c3ccccc3)CC2)nc(Nc2ccc(F)cc2)n1	HCV inh inconclusive, Pf growth 48h inconclusive, Marburg entry inh inconclusive, Pf growth 96h 12µM, LASV entry inh inconclusive
O=C(C1=C[C@H](c2ccc(C(F)(F)F)cc2)C[C@H](OCCCCO)O1)N1CCN(Cc2ccc3c(c2)OCO3)CC1	HCV inh inconclusive, Pf growth 48h 5.86µM, Pf growth 96h 3.7µM (no result: Marburg entry inh, LASV entry inh)
Cc1csc(NC(=O)c2ccc(OCC3CCCO3)cc2)n1 (configuration not stated)	HCV inh 11.2µM, Marburg entry inh 4.47µM, LASV entry inh 3.55µM
O=C(COC(=O)/C=C/c1ccc(F)cc1)NCc1ccc2c(c1)OCO2	HCMV inh inconclusive (no result: Pf growth 48h, Pf growth 96h)
COc1ccc(NC(=S)/N=C(\N)Nc2nc(C)c3ccc(C)cc3n2)cc1	HCV inh 11µM, Pf growth 48h 12µM (no result: Marburg entry inh, LASV entry inh)
COc1ccccc1N(C)S(=O)(=O)c1ccc(C(=O)NNC(=O)c2ccccc2O)cc1	HCV inh inconclusive, Pf growth 48h inconclusive, Pf growth 96h inconclusive
CC(=O)N1CCCc2cc(S(=O)(=O)N3CCC(C(=O)Nc4cccc(Cl)c4C)CC3)ccc21	none (no result: HCV inh, Pf growth 48h, Marburg entry inh, Pf growth 96h)
COc1ccc(C(C(=O)NC2CCCCC2)N(C(=O)c2snc(C(N)=O)c2N)c2ccc(OC)cc2OC)cc1 (configuration not stated)	HCV inh 8.91µM, HCMV inh inconclusive, Pf growth 48h inconclusive, Marburg entry inh inconclusive, LASV entry inh inconclusive
CCCCC1(O)CC(C(F)(F)F)=NN1C(=O)COc1ccccc1 (configuration not stated)	Pf growth 96h 0.12µM
CCNC(=O)c1cnc2c(-c3ccccc3)c(C)nn2c1C	none (no result: HCV inh, Pf growth 48h, Marburg entry inh, Pf growth 96h)
Cc1ccc(C(O)c2ncc(-c3ccccc3)[nH]2)c(C)c1 (configuration not stated)	none (no result: HCV inh, Pf growth 48h, Marburg entry inh, Pf growth 96h, LASV entry inh)
O=C(c1ccc(CSc2nc3ccncc3n2Cc2cccc(F)c2)cc1)N1CCCCCC1	HCMV inh inconclusive (no result: HCV inh, Pf growth 48h, Pf growth 96h)
CC(=O)Nc1cccc(NC(=O)CSc2nnnn2Cc2ccccc2)c1	HCV inh inconclusive, Marburg entry inh inconclusive, Pf growth 96h 5.9µM, LASV entry inh inconclusive
N#Cc1ccc(OCC(O)CS(=O)(=O)c2ccc(F)cc2)cc1 (configuration not stated)	HCMV inh inconclusive
O=C(NCCC1=CCCCC1)C1CCN(S(=O)(=O)c2ccccc2C(F)(F)F)CC1	Pf growth 48h 10µM, Pf growth 96h inconclusive
CN(C)S(=O)(=O)c1cccc(-n2sc3ccccc3c2=O)c1	Pf growth 48h inconclusive, Pf growth 96h inconclusive (no result: Marburg entry inh, LASV entry inh)
CCCCN(CCCNC(=O)c1cc(Nc2ccc(OC)cc2)nc2ccccc12)Cc1ccccc1	HCMV inh -71 (no result: HCV inh, Pf growth 48h, Pf growth 96h)
CCN(CC)c1ccc(/C=N/NC(=O)c2nnn(-c3nonc3N)c2C(C)C)c(O)c1	HCV inh 1.12µM, HCMV inh -102.0, Pf growth 48h 3.7µM, Marburg entry inh 2.51µM, Pf growth 96h 7.38µM, LASV entry inh inconclusive
O=C(COc1ccc(F)cc1)NCC1CCCO1 (configuration not stated)	Pf growth 96h 1.7µM
COc1ccccc1N(C)S(=O)(=O)c1ccc(C(=O)NC(C)(C)C)cc1	Marburg entry inh inconclusive, Pf growth 96h inconclusive, LASV entry inh inconclusive (no result: Pf growth 48h)
Cc1cc(C)nc(SCc2nnc(SCC(=O)Nc3nccs3)n2Cc2ccco2)n1	none
O=C(Cn1c(=O)n(Cc2ccc(C(=O)NCc3ccccc3Cl)cc2)c(=O)c2ccccc21)Nc1ccc(F)c(Cl)c1	LASV entry inh inconclusive (no result: HCV inh, Pf growth 48h, Pf growth 96h)
COCC(C)NC(=O)CSc1nc(-c2ccccc2)c(-c2ccccc2)o1 (configuration not stated)	HCV inh inconclusive, HCMV inh -67.2, Marburg entry inh inconclusive, Pf growth 96h inconclusive, LASV entry inh inconclusive (no result: Pf growth 48h)
O=C(NCc1ccc2c(c1)OCO2)c1nc(S(=O)(=O)Cc2ccccc2F)ncc1Cl	HCMV inh -80.1 (no result: Marburg entry inh, LASV entry inh)
O=C(NCCc1ccc(F)cc1)C(=O)NCC(c1ccco1)S(=O)(=O)c1cccs1 (configuration not stated)	LASV entry inh inconclusive (no result: HCV inh, Pf growth 48h, Marburg entry inh, Pf growth 96h)
CCOC(=O)c1c(NC(=O)c2ccn(CC)n2)sc2c1CCCC2	HCV inh inconclusive, Pf growth 48h 10.4µM, Marburg entry inh inconclusive (no result: Pf growth 96h)
COc1cc(C2C3=C(CCCC3=O)Nc3[nH]n(-c4ccccc4)c(=O)c32)ccc1OC(C)=O (configuration not stated)	Pf growth 48h inconclusive, LASV entry inh inconclusive
CCC(CO)[n+]1c(C)cc(/C=C2\Sc3ccccc3N2Cc2ccccc2)cc1C (configuration not stated)	HCV inh inconclusive, HCMV inh -100, Pf growth 48h 0.37µM, Marburg entry inh inconclusive, Pf growth 96h inconclusive, LASV entry inh inconclusive
CCOC(=O)C1(Cc2ccccc2)CCN(Cc2cccn2-c2nccs2)CC1	HCV inh inconclusive, Marburg entry inh inconclusive
COc1ccc(N2CCN(C(=O)c3cn(C4CCCCC4)c(=O)c4c3c3ccccc3n4C)CC2)cc1	Marburg entry inh inconclusive, LASV entry inh inconclusive (no result: HCV inh, Pf growth 48h, Pf growth 96h)
